Experimental data from PubChem BioAssay AID1159580 (chemical genetic matrix, 2015).
Several values for one entry are separate records, joined by “and”; a condition that tells them apart may be missing. Equal entries are not always repeated. In all, about 5,500 compounds went through this assay and about 2,000 (36%) were called active. Inconclusive results (about 18%) are left out. Rule as the data show it: active = normalized growth mostly below about 0.91 (no sharp cut-off); inconclusive = no clear call, values can overlap the other calls; inactive = mostly above about 0.92. Some of the results follow.

Test: chemical genetic growth profiling, strain panel (AID 1159580);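 also: tested at 20 µM; growth read once vehicle control cultures reached saturation at 30 °C; 1 = growth at the plate median or of vehicle wells; lower values mean less growth of the strain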
Details: growth OD
[1] = S. cerevisiae deletion strains, locus YGR078C, strain PAC10, stronger effect = lower value
[2] = S. cerevisiae deletion strains, locus YGR229C, strain SMI1, stronger effect = lower value
[3] = S. cerevisiae deletion strains, locus YJR075W, strain HOC1, stronger effect = lower value
[4] = S. cerevisiae deletion strains, locus YMR263W, strain SAP30, stronger effect = lower value
[5] = S. cerevisiae deletion strains, locus YMR307W, strain GAS1, stronger effect = lower value
[6] = S. cerevisiae deletion strains, locus YNL153C, strain GIM3, stronger effect = lower value
[7] = S. cerevisiae deletion strains, locus YNL322C, strain KRE1, stronger effect = lower value
[8] = S. cerevisiae deletion strains, locus YPL055C, strain LGE1, stronger effect = lower value
[9] = S. cerevisiae deletion strains, locus YAL013W, strain DEP1, stronger effect = lower value
[10] = S. cerevisiae deletion strains, locus YBR229C, strain ROT2, stronger effect = lower value
[11] = S. cerevisiae deletion strains, locus YCL061C, strain MRC1, stronger effect = lower value
[12] = S. cerevisiae deletion strains, locus YDL101C, strain DUN1, stronger effect = lower value
[13] = S. cerevisiae deletion strains, locus YDR150W, strain NUM1, stronger effect = lower value
[14] = S. cerevisiae deletion strains, locus YEL061C, strain CIN8, stronger effect = lower value
[15] = S. cerevisiae deletion strains, locus YHR030C, strain SLT2, stronger effect = lower value
[16] = S. cerevisiae deletion strains, locus YHR087W, strain rtc3, stronger effect = lower value
[17] = S. cerevisiae deletion strains, locus YJL187C, strain SWE1, stronger effect = lower value
[18] = S. cerevisiae deletion strains, locus YJR043C, strain POL32, stronger effect = lower value
[19] = S. cerevisiae deletion strains, locus YKL190W, strain CNB1, stronger effect = lower value
[20] = S. cerevisiae deletion strains, locus YLR039C, strain RIC1, stronger effect = lower value
[21] = S. cerevisiae deletion strains, locus YLR058C, strain SHM2 (second series), stronger effect = lower value
[22] = S. cerevisiae deletion strains, locus YLR085C, strain ARP6, stronger effect = lower value
[23] = S. cerevisiae deletion strains, locus YLR262C, strain YPT6, stronger effect = lower value
[24] = S. cerevisiae deletion strains, locus YML094W, strain GIM5, stronger effect = lower value
[25] = S. cerevisiae deletion strains, locus YMR219W, strain ESC1, stronger effect = lower value
[26] = S. cerevisiae deletion strains, locus YNL298W, strain CLA4 (second series), stronger effect = lower value
[27] = S. cerevisiae deletion strains, locus YNR030W, strain Alg12, stronger effect = lower value
[28] = S. cerevisiae deletion strains, locus YPL241C, strain CIN2, stronger effect = lower value
[29] = S. cerevisiae deletion strains, locus YPR135W, strain CTF4, stronger effect = lower value
[30] = S. cerevisiae strains, strain wild type, stronger effect = lower value

Measured: normalized growth

c1ccc(C2CN3CCSC3=N2)cc1 (centres undefined)
inactive: S. cerevisiae deletion strains, locus YAL040C, strain CLN3, stronger effect = lower value 0.985 and 1 | S. cerevisiae deletion strains, locus YCL061C, strain MRC1 (second series), stronger effect = lower value 0.997 and 1.02 | S. cerevisiae deletion strains, locus YDR363W, strain ESC2, stronger effect = lower value 1.02 and 1.04 | S. cerevisiae deletion strains, locus YER002W, strain NOP16, stronger effect = lower value 0.991 and 1.03 | [1] 1 | [2] 1.04 | [3] 1.04 and 1.01 | [4] 1.01 | [5] 1.02 and 1 | [6] 1.02 | S. cerevisiae deletion strains, locus YNL175C, strain NOP13, stronger effect = lower value 0.984 and 1 | S. cerevisiae deletion strains, locus YNL197C, strain WHI3, stronger effect = lower value 0.977 and 1.01 | S. cerevisiae deletion strains, locus YNL224C, strain SQS1, stronger effect = lower value 0.999 and 1.01 | [7] 1.02 | S. cerevisiae deletion strains, locus YOR083W, strain WHI5 (second series), stronger effect = lower value 0.983 and 1.03 | [8] 1.05

Cc1cccc(N2C(=O)C3C4C=CC(C4)C3C2=O)n1 (centres undefined)
inactive: [9] 0.994 | [10] 0.993 | [11] 0.985 | [12] 0.989 | [13] 0.987 | [14] 0.987 | [1] 1.01 | [15] 0.999 | [16] 0.971 | [17] 0.995 | [18] 1.01 | [3] 0.989 | [19] 0.991 | [20] 0.977 | [21] 0.992 | [22] 0.987 | [23] 0.998 | [24] 0.983 | [25] 0.992 | [4] 0.987 | [6] 1 | [26] 1.01 | [7] 1.01 | [27] 1 | [8] 0.991 | [28] 1.01 | [29] 1.03 | [30] 0.999

O=C1CCC(=O)N1CNc1ccccc1OC(F)(F)F
inactive: [9] 0.968 | [10] 0.994 | [11] 1.01 | [12] 0.963 | S. cerevisiae deletion strains, locus YDL134C, strain PPH21, stronger effect = lower value 0.999 | [13] 1.02 | [14] 0.984 | [1] 0.996 | [2] 0.998 | [15] 1.04 | [16] 0.989 | [17] 1 | [18] 1 | [3] 0.997 | [19] 0.999 | [20] 0.991 | [21] 0.992 | [22] 1.02 | [23] 1.05 | [24] 1.02 | [25] 0.993 | [4] 1.03 | [5] 1.2 | S. cerevisiae deletion strains, locus YNL128W, strain TEP1, stronger effect = lower value 0.993 | [6] 1.01 | [26] 0.971 | [7] 0.983 | [27] 1 | [8] 1.07 | [28] 1.02 | [29] 0.92

Cc1cccc(NCN2C(=O)CCC2=O)n1
inactive: [9] 0.968 | [10] 0.996 | [12] 0.956 | [13] 0.959 | [14] 0.982 | [1] 0.965 | [15] 0.821 | [16] 1.06 | [18] 0.972 | [3] 0.987 | [21] 0.97 | [22] 0.95 | [24] 0.932 | [25] 0.992 | [4] 1.01 | [5] 1.22 | [6] 0.98 | [26] 0.938 | [7] 0.983 | [27] 0.977 | [8] 1 | [28] 0.96 | [29] 0.978
active: [20] 0.643 | [23] 0.572

CC1=CC(C)(C)NC(=S)N1
inactive: [9] 1.01 | [10] 1.01 | [12] 1 | [13] 0.981 | [14] 1.01 | [1] 1 | [2] 1.02 | [15] 1.06 | [16] 1 | [18] 1 | [3] 1.01 | [19] 1.01 | [20] 1.01 | [21] 1 | [22] 0.984 | [23] 1.05 | [24] 0.996 | [25] 1 | [4] 1.02 | [6] 0.997 | [26] 1 | [7] 1.01 | [27] 1.01 | [8] 0.984 | [28] 1.03 | [29] 1.06

Oc1ccc(-n2nnnc2SCc2ccc(OC(F)(F)F)cc2)cc1
active: S. cerevisiae deletion strains, locus YGR052W, strain FMP48, stronger effect = lower value 0.577 | [15] 0.554 | S. cerevisiae deletion strains, locus YKL048C, strain ELM1, stronger effect = lower value 0.635 | S. cerevisiae deletion strains, locus YKL101W, strain HSL1, stronger effect = lower value 0.716 | S. cerevisiae deletion strains, locus YLR113W, strain HOG1, stronger effect = lower value 0.523 | S. cerevisiae deletion strains, locus YOR231W, strain MKK1, stronger effect = lower value 0.509 | S. cerevisiae deletion strains, locus YPL153C, strain RAD53, stronger effect = lower value 0.599 | S. cerevisiae deletion strains, locus YPL204W, strain HRR25, stronger effect = lower value 0.622 | S. cerevisiae deletion strains, locus YPL256C, strain CLN2, stronger effect = lower value 0.467
inactive: S. cerevisiae deletion strains, locus YAR019C, strain CDC15, stronger effect = lower value 0.974 | S. cerevisiae deletion strains, locus YBL105C, strain PKC1, stronger effect = lower value 0.971 | S. cerevisiae deletion strains, locus YBR135W, strain CKS1, stronger effect = lower value 0.979 | S. cerevisiae deletion strains, locus YBR136W, strain MEC1, stronger effect = lower value 0.975 | S. cerevisiae deletion strains, locus YBR160W, strain CDC28, stronger effect = lower value 0.971 | S. cerevisiae deletion strains, locus YDL017W, strain CDC7, stronger effect = lower value 0.982 | S. cerevisiae deletion strains, locus YDL028C, strain MPS1, stronger effect = lower value 0.979 | [12] 0.988 | S. cerevisiae deletion strains, locus YDL108W, strain KIN28, stronger effect = lower value 0.972 | S. cerevisiae deletion strains, locus YDL132W, strain cdc53, stronger effect = lower value 0.984 | S. cerevisiae deletion strains, locus YDL214C, strain PRR2, stronger effect = lower value 0.815 | S. cerevisiae deletion strains, locus YDR052C, strain DBF4, stronger effect = lower value 0.984 | S. cerevisiae deletion strains, locus YDR054C, strain cdc34, stronger effect = lower value 0.968 | S. cerevisiae deletion strains, locus YDR226W, strain ADK1, stronger effect = lower value 0.98 | S. cerevisiae deletion strains, locus YDR477W, strain SNF1, stronger effect = lower value 0.783 | S. cerevisiae deletion strains, locus YER123W, strain YCK3, stronger effect = lower value 0.651 | S. cerevisiae deletion strains, locus YER133W, strain GLC7, stronger effect = lower value 0.767 | S. cerevisiae deletion strains, locus YFL009W, strain cdc4, stronger effect = lower value 0.975 | S. cerevisiae deletion strains, locus YFL029C, strain CAK1, stronger effect = lower value 0.97 | S. cerevisiae deletion strains, locus YFR003C, strain YPI1, stronger effect = lower value 0.98 | S. cerevisiae deletion strains, locus YFR019W, strain FAB1, stronger effect = lower value 0.794 | S. cerevisiae deletion strains, locus YFR028C, strain CDC14, stronger effect = lower value 0.97 | S. cerevisiae deletion strains, locus YGR040W, strain KSS1, stronger effect = lower value 0.747 | S. cerevisiae deletion strains, locus YGR092W, strain DBF2, stronger effect = lower value 0.663 | S. cerevisiae deletion strains, locus YHR079C, strain IRE1, stronger effect = lower value 0.563 | S. cerevisiae deletion strains, locus YHR082C, strain KSP1, stronger effect = lower value 0.617 | S. cerevisiae deletion strains, locus YHR205W, strain SCH9, stronger effect = lower value 0.867 | S. cerevisiae deletion strains, locus YIL147C, strain SLN1, stronger effect = lower value 0.984 | S. cerevisiae deletion strains, locus YJL095W, strain BCK1, stronger effect = lower value 0.597 | S. cerevisiae deletion strains, locus YJL128C, strain PBS2, stronger effect = lower value 0.932 | S. cerevisiae deletion strains, locus YJL157C, strain FAR1, stronger effect = lower value 0.832 | S. cerevisiae deletion strains, locus YJR016C, strain ILV3, stronger effect = lower value 0.977 | S. cerevisiae deletion strains, locus YJR066W, strain TOR1 (second series), stronger effect = lower value 0.738 | S. cerevisiae deletion strains, locus YJR066W, strain TOR1, stronger effect = lower value 0.647 | S. cerevisiae deletion strains, locus YKL067W, strain YNK1, stronger effect = lower value 0.794 | S. cerevisiae deletion strains, locus YKL193C, strain SDS22, stronger effect = lower value 0.978 | S. cerevisiae deletion strains, locus YKL203C, strain TOR2, stronger effect = lower value 0.803 | S. cerevisiae deletion strains, locus YLR133W, strain CKI1, stronger effect = lower value 0.835 | S. cerevisiae deletion strains, locus YLR403W, strain SFP1, stronger effect = lower value 0.828 | S. cerevisiae deletion strains, locus YML070W, strain DAK1, stronger effect = lower value 0.703 | S. cerevisiae deletion strains, locus YMR001C, strain CDC5, stronger effect = lower value 0.97 | S. cerevisiae deletion strains, locus YMR205C, strain PFK2 (second series), stronger effect = lower value 0.782 | S. cerevisiae deletion strains, locus YMR277W, strain FCP1, stronger effect = lower value 0.981 | S. cerevisiae deletion strains, locus YNL006W, strain LST8, stronger effect = lower value 0.981 | S. cerevisiae deletion strains, locus YNL020C, strain ARK1, stronger effect = lower value 0.805 | S. cerevisiae deletion strains, locus YNL161W, strain CBK1, stronger effect = lower value 0.976 | S. cerevisiae deletion strains, locus YNL183C, strain NPR1, stronger effect = lower value 0.635 | S. cerevisiae deletion strains, locus YNL207W, strain RIO2, stronger effect = lower value 0.97 | S. cerevisiae deletion strains, locus YNL222W, strain SSU72, stronger effect = lower value 0.966 | S. cerevisiae deletion strains, locus YNL307C, strain MCK1 (second series), stronger effect = lower value 0.791 | S. cerevisiae deletion strains, locus YOL078W, strain AVO1, stronger effect = lower value 0.978 | S. cerevisiae deletion strains, locus YOL136C, strain PFK27, stronger effect = lower value 0.75 | S. cerevisiae deletion strains, locus YOR061W, strain CKA2, stronger effect = lower value 0.772 | S. cerevisiae deletion strains, locus YOR119C, strain RIO1, stronger effect = lower value 0.806 | S. cerevisiae deletion strains, locus YOR329C, strain SCD5, stronger effect = lower value 0.986 | S. cerevisiae deletion strains, locus YPL031C, strain PHO85, stronger effect = lower value 0.725 | S. cerevisiae deletion strains, locus YPL209C, strain IPL1, stronger effect = lower value 0.977 | S. cerevisiae deletion strains, locus YPR025C, strain CCL1, stronger effect = lower value 0.975 | S. cerevisiae deletion strains, locus YPR106W, strain ISR1, stronger effect = lower value 0.971 | S. cerevisiae deletion strains, locus YPR111W, strain DBF20, stronger effect = lower value 0.967 | S. cerevisiae deletion strains, strain NNK1, stronger effect = lower value 0.979 | S. cerevisiae deletion strains, strain TSCII, stronger effect = lower value 0.983

NNC(=S)Nc1ccc(C(F)(F)F)cc1
active: [9] 0.918 | [10] 0.895 | [11] 0.872 | [14] 0.796 | [1] 0.867 | [15] 0.331 | [16] 0.899 | [19] 0.715 | [22] 0.254 | [24] 0.703 | [6] 0.912 | [26] 0.378 | [27] 0.522 | [8] 0.735 | [28] 0.661 | [29] 0.513 | [30] 0.756
inactive: [12] 0.982 | [13] 0.899 | [18] 0.972 | [3] 0.961 | [20] 0.847 | [21] 0.968 | [23] 0.962 | [25] 0.985 | [4] 0.937 | [7] 0.999
